Screening results from PubChem.
Most compounds without a hit are left out; they make up all but 6% or so of the library.
D1 agonist = human D1 receptor agonism; HEK293 T-REx D1 cells, calcium flux, agonist mode; hit rate 1% among 360,000; activation, % at 2 µM; P21728; in the data active = activation above about 30%; also: 0% is about no effect
Target sequence (P21728 whole entry, looked up): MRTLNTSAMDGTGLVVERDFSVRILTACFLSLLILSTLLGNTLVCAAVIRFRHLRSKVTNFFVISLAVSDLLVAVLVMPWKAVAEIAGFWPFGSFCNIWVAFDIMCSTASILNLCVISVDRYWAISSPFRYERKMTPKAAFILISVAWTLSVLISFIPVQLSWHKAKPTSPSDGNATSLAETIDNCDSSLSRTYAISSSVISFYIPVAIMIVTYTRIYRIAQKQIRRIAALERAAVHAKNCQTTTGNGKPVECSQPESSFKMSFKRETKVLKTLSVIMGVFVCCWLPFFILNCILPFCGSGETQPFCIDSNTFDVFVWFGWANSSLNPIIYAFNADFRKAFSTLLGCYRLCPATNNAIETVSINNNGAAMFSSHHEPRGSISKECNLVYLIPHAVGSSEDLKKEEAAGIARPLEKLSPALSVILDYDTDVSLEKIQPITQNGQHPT
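Tetracycline-induced HEK293 TREx D1 cells, force-coupled to calcium signalling, were dye-loaded with a no-wash calcium kit. Compound was pin-added after a 10 s baseline. Fluorescence was read kinetically at 1 cycle/s for 180 s, with calcium rises flagged as agonism.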
D1 antag = blocks dopamine activation of the human D1 receptor. P21728. HEK293 TREx D1 cells, calcium flux, dopamine EC80; active compounds read low. activity change, negative = inhibition, % at 10 µM. hit rate 3.2% among 360,000. AID 504652; in the data active = activity change below about -30%; also: % is scaled to controls: 0 for no effect and ±100 for the full control effect
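Inducible Hek293 Trex D1 cells (tetracycline, overnight, 30 C). Calcium dye 30–90 min RT. Antagonist mode: EC80 dopamine added after 180 s compound read.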
D1 potentiator = human D1 dopamine receptor positive modulation; potentiation, % at 10 µM; HEK293 TREx D1 cells, calcium flux, dopamine EC20 potentiation; hit rate 0.036% among 360,000; AID 504651; P21728; in the data active = potentiation above about 30%; also: 0% is about no effect
D3 ag = D3 dopamine receptor (human) agonism; P35462; max activation, %; hit rate 0.58% among 410,000; D3R DiscoveRx beta-arrestin cells, luminescence, 90 min; in the data active = max activation above about 30%; also: 0% is about no effect
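Agonist-mode cell screen: cells plated at 1500/well and incubated overnight at 37 °C, then exposed to library compounds for 90 min at 37 °C. Detection reagent was added for 30–60 min at room temperature, and luminescence was read.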
D3 antag = blocks the human D3 dopamine receptor; P35462; D3R cells, DiscoveRx beta-arrestin luminescence, antagonist mode; active compounds read low; max response, negative = inhibition, %; hit rate 2.5% among 360,000; AID 652054; in the data active = max response below about -50%; inconclusive = no clear call, values can overlap the other calls; also: % is scaled to controls: 0 for no effect and ±100 for the full control effect
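Cells plated overnight at 1500 cells/well, then exposed to library compounds with dopamine controls for 90 minutes at 37 degrees C. DiscoveRx reagent added for 30–60 minutes at room temperature; luminescence read, quantitative HTS format.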
* = called active by the depositor; ? = inconclusive; nt = not tested or not shown.

SMILES | D1 agonist | D1 antag | D1 potentiator | D3 ag | D3 antag
O=c1c2ccccc2nc(/C=C\c2ccc(F)cc2)n1-c1ccccc1F | 3 | -24 | -1 | 5 | nt
COc1cc(/C=C2\C(=O)NC(=O)N(c3ccccc3)C2=O)cc(OC)c1O | 1 | -4 | -7 | -5 | 20
CN1CCN(c2ncnc(Cl)c2N)CC1 | 5 | 11 | 7 | -8 | -1
CC1(C)CSC(=NCc2ccccc2)N1 | 152* | -38* | 36* | 2 | 5
CCOC(=O)C1(CCc2ccccc2)CCN(Cc2cccc3cnccc23)CC1 | 0 | -45* | -5 | -13 | -2
Oc1ccccc1-c1ccccc1 | nt | nt | nt | -8 | nt
Cc1cc(N2CCCCC2)ccc1C=C1C(=O)N(C)C(=S)N(C)C1=O | 1 | 8 | 5 | 3 | 14
COc1ccc(NC(=O)CN2C(=O)CN=C(c3ccccc3)c3ccccc32)c(OC)c1 | 1 | -15 | -1 | -9 | nt
CCOc1ccc(N2C(=O)/C(=C/c3ccc(C)o3)C(=O)NC2=S)cc1 | 4 | 4 | -5 | -5 | ?
CCN1CCN(Cc2cc(Br)cc(Br)c2O)CC1 | 11 | -26 | -10 | -2 | ?
Cc1nc2c(=O)n(C)c(=O)nc-2n(C)n1 | 1 | -14 | -1 | -28 | -98*
CCOC(=O)C1(c2ccccc2)CCN(CC(=O)Nc2ccc(C)cc2)CC1 | 0 | -1 | -4 | -6 | -56*
Oc1ccc(Br)cc1CN1CCN(c2ccccc2)CC1 | 2 | 3 | 0 | -48 | -95*
Cc1nn(Cc2ccccc2)c(C)c1C=C1C(=O)NC(=S)NC1=O | 4 | 4 | 6 | -6 | -13
CCN(CC)C(=O)c1ccc(NC(=O)CCn2nc(-c3ccc(Cl)cc3)c3ccccc3c2=O)cc1 | 1 | -4 | -6 | 1 | nt
CCOC(=O)C1(c2ccccc2)CCN(CCC(=O)Nc2ccc(C(=O)OC)cc2)CC1 | 23 | -2 | nt | -19 | -51*
CCCN1CCO[C@@H]2c3cc(O)ccc3OC[C@H]21 | 2 | -22 | -5 | 146* | 28
Cc1c(Cl)cccc1NC(=O)CN1C(=O)C(C)N=C(c2ccccc2)c2ccccc21 (stereo not drawn) | 6 | -7 | 7 | 8 | nt
COc1ccc2c(c1)CC1(CN2C)C(=O)NC(=O)N(c2ccc(F)cc2)C1=O (stereo not drawn) | 1 | -82* | 1 | 5 | 3
Oc1ccc2[nH]cc(CCCCN3CC=C(c4ccccc4)CC3)c2c1 | nt | nt | nt | 55* | nt
CCc1nc(N2CCNCC2)c(C#N)c2c1CSC(C)(C)C2 | 4 | 21 | 1 | -3 | -74*
CCOc1ccc2nc(NC(=O)c3cccn(Cc4ccc(Cl)cc4)c3=O)sc2c1 | 1 | -13 | -4 | 3 | nt
